SMILES strings stand for the structures. A number with no mark means an inactive call. Results filed as inconclusive are left out. Activity calls are given as the source filed them. Unless noted, calls follow the shape of the dose curve; as a rule, active = well fitted curve in either direction with a large enough effect (not every such curve was filed as active); inconclusive = small, poorly fitted or top-dose-only effect, or another doubt; inactive = flat fitted curve, though single readings scatter.

Assay [1] deals with Lysosomal acid glucosylceramidase (Homo sapiens) (UniProt P04062). Put plainly: Glucocerebrosidase-p2 (AID 348; in the data active = potency below about 10 µM; also: potency is read from the fitted curve at half-maximal effect). The settings on record: purified GBA, blue fluorogenic substrate, 40 min. The essentials: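 Compounds titrated from 0.6 nM upwards against 0.2 nM enzyme in pH 5.9 citric acid/KH2PO4, taurocholate, tween-20; blue fluorogenic substrate 80 uM, 40 min room temperature, stopped and read Ex 365/Em 440 for AC50.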
Sequence of Lysosomal acid glucosylceramidase (Homo sapiens) (P04062 whole entry, looked up): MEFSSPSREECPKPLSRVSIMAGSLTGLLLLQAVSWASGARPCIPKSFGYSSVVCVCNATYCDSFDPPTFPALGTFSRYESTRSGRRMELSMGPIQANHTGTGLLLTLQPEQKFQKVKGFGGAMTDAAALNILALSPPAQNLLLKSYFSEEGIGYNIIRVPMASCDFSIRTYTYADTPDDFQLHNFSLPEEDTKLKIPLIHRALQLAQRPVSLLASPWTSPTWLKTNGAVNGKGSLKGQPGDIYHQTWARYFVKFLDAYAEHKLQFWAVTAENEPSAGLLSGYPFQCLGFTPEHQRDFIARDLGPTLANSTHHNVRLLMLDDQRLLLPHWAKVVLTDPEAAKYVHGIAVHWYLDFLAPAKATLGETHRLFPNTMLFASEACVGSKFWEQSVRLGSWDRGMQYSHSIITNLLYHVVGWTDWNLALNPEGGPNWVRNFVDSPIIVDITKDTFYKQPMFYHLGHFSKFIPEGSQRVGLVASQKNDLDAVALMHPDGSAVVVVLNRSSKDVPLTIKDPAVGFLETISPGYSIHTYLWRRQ

A short description of assay [2]: AP1 Signaling Pathway (AID 357).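 Also: ME-180 reporter cells stimulated with EGF at its EC50 level; % is scaled to controls: 0 for no effect and ±100 for the full control effect.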 The settings on record: ME-180 AP-1-bla reporter, EGF-induced, beta-lactamase ratio, 5 h; at 7.69 µM (top of the series) unless noted. In short, it runs like this:
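Modulation of EGF-driven AP-1 transcription was assessed with a beta-lactamase reporter in ME-180 cells. Compound and EC50 EGF were co-incubated 5 hours at 37 °C before 2.5-hour CCF4 loading at room temperature and dual-emission reading.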

The target of assay [3] is Cytochrome P450 1A2 (Homo sapiens) (UniProt P05177). Put plainly: p450-cyp1a2 (AID 410; calls by dose curve; also: potency is read from the fitted curve at half-maximal effect;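 as to activity change, negative = inhibition: -100% = full effect of reference inhibitor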). The following applies: recombinant CYP1A2, luciferin-ME demethylation, luminescence; series mostly up to 11.4 µM. The essentials: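 Luminescent readout of luciferin formed from Luciferin-ME by human CYP1A2; data normalized against complete inhibition by 57 uM furafylline. Enzyme 20nM, substrate 100uM at Km, 100mM KPO4 buffer, 60 min reaction at room temperature.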
Sequence of Cytochrome P450 1A2 (Homo sapiens) (P05177 whole entry, looked up): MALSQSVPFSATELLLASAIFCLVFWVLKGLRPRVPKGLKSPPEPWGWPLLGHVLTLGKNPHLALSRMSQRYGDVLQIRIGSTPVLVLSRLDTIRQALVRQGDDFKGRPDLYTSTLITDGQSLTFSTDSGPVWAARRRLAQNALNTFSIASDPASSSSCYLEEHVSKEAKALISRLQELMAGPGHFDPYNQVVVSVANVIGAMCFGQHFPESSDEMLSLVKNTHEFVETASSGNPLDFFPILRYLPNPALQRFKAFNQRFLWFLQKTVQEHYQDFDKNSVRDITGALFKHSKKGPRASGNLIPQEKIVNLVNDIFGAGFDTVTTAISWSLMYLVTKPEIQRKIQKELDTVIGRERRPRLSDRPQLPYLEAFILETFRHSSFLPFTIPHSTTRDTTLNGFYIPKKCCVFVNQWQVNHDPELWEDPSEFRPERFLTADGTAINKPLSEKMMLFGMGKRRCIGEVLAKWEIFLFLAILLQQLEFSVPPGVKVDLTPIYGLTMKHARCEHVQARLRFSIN

Assay [4] is described as follows: NFAT Signaling Pathway (AID 444).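 Also: carbachol stimulus at about its EC50 of 1 µM final; % is scaled to controls: 0 for no effect and ±100 for the full control effect.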 The settings on record: Jurkat NFAT-bla M1, carbachol, beta-lactamase ratio, 5 h; at 7.69 µM (top of the series) unless noted. The essentials:
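Jurkat cells with NFAT-driven β-lactamase reporter and co-expressed M1 receptor, stimulated with carbachol (final 1 uM, ~EC50), compound titration, 5 h at 37 °C. CCF4 loaded 1 h at RT; 460/530 nm ratio gave %activity and AC50.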

Assay [5] can be described thus: Stat Signaling Pathway (AID 446).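 Also: ME-180 cervical cancer cells given 40 pM IL-6 alongside compound; SIE-controlled beta-lactamase reporter measured as 460/530 nm FRET emission ratio; % is scaled to controls: 0 for no effect and ±100 for the full control effect.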 The following applies: ME-180 SIE beta-lactamase reporter, IL-6 stimulated, 5 h; at 7.69 µM (top of the series) unless noted. The essentials:
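Screening format detects activators and inhibitors alike: ME-180 SIE-bla cells stimulated at 40 pM IL-6 for 5 hrs with compound, then dual-emission beta-lactamase read at 405 nm excitation.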

In assay [6] the target is Glucocorticoid receptor (Homo sapiens) (UniProt P04150). Put plainly: GR-GFP Redistribution (AID 450;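 active = compounds whose dose series gives a full or clear partial fitted curve of increased nuclear translocation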; also: potency is read from the fitted curve at half-maximal effect). The settings on record: U2OS GR-GFP nuclear translocation, laser cytometry, 2 h.
Sequence of Glucocorticoid receptor (Homo sapiens) (P04150 whole entry, looked up, the tested form may be a part): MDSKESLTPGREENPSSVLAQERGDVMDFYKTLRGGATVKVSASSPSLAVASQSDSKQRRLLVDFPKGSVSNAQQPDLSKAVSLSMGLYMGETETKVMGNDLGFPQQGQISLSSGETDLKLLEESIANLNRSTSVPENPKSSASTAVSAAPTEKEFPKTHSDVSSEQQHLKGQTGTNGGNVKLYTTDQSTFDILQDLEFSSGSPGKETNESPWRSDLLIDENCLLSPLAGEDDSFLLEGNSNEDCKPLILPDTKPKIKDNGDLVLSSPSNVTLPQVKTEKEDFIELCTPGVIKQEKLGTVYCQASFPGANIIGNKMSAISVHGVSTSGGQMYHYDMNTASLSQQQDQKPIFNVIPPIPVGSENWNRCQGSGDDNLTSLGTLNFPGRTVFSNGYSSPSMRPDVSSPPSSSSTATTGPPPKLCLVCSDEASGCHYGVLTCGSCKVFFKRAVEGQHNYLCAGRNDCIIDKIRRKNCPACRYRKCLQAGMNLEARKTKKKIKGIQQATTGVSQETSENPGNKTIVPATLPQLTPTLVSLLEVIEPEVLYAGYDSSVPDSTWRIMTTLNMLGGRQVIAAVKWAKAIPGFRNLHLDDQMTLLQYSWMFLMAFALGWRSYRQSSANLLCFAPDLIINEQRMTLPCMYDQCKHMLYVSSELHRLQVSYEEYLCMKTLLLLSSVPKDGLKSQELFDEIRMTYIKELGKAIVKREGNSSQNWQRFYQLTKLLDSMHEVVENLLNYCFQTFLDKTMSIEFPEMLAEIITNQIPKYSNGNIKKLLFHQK
Assay [7] shares this target. The experiment in a line: GR-EFC Redistribution (AID 451; calls by dose curve; also: potency is read from the fitted curve at half-maximal effect). The following applies: CHO-K1 GR-EFC translocation, beta-gal luminescence, 2 h. In short, it runs like this: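 CHO-K1 cells expressing nuclear EA and GR-ED fragments of b-gal; compounds titrated up to 46 uM final, 2 h at 37 C. GR nuclear translocation read as complemented b-gal luminescence after 1 h RT detection.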

Assay [8] addresses Mitogen-activated protein kinase 10 (Mus musculus) (UniProt Q61831). The experiment in a line: JNK3 AlphaScreen Assay (AID 530).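 Also: kinase came from lysate of stimulated human HepG2 cells; signal reports phosphorylation of biotinylated GST-cJun 1-79 at Ser73 with 10 µM ATP; % is scaled to controls: 0 for no effect and ±100 for the full control effect.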 The following applies: JNK3 lysate, c-Jun phosphorylation; series mostly up to 11.4 µM. The essentials:
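Pre-activated (IL-1β/TNFα) JNK3 in HepG2 lysates phosphorylates biotin-GST-cJun(1-79), 10 uM ATP; anti-phospho-cJun(Ser73) AlphaScreen read at room temperature, pH 7.6 Tris buffer. Compounds pre-incubated 15 min as titrations.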

Assay [9] addresses 3',5'-cyclic-AMP phosphodiesterase 4B (Homo sapiens) (UniProt Q07343). The experiment in a line: qHTS Assay for Inhibitors of PDE-IV (AID 607; active = well fitted activation curve with a large enough effect in the main read-out, with a control signal flat, not every such curve was filed as active; also: % of control where 0% means no effect). The following applies: HEK293 ACTOne CNG channel cells, membrane potential fluorescence; series mostly up to 22.9 µM. The essentials: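 The readout is membrane depolarisation from a cAMP-sensing CNG channel, detected with a potential dye at ex 535/em 590. Cells were HEK293-derived (endogenous PDE-IV) at 1000 cells/well, titrated up to 22.9 uM final.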
In general terms: Quantitative high-throughput screening tests each substance at several concentrations.

Assay [10] has as its target Cytochrome P450 3A4 (Homo sapiens) (UniProt P08684). The experiment in a line: qHTS Assay for Activators of Cytochrome P450 3A4 (AID 885; active = well fitted curve in the direction sought with a large enough effect; an effect the other way counts as inactive or inconclusive; also: nearly all actives have a fitted effect of over 65% in size). The following applies: recombinant CYP3A4, Luciferin-PPXE luminescence, 60 min; series mostly up to 11.4 µM. The essentials:
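Steps: enzyme/substrate mix dispensed; compound added, 10 min RT; NADPH regeneration solution added, 60 min RT; luciferin detection buffer stops reaction; 20 min later luminescence measured.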

Assay [11] has as its target Cytochrome P450 2C19 (Homo sapiens) (UniProt P33261). Put plainly: qHTS Assay for Inhibitors and Substrates of Cytochrome P450 2C19 (AID 899; active = well fitted curve in the direction sought with a large enough effect; an effect the other way counts as inactive or inconclusive; also: % is scaled to controls: 0 for no effect and ±100 for the full control effect; nearly all actives have a fitted effect of over 60% in size). The following applies: recombinant CYP2C19, luciferin-H EGE luminescence; series mostly up to 11.4 µM. In short, it runs like this: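 5 nM human CYP2C19 with 10uM Luciferin-H EGE (at KM) in 50mM KPO4, compound preincubated 10 min at 37C, then NADPH regeneration for 60 min at 37C. Luciferin read by luminescence after detection reagent; normalized to 57uM ketoconazole as full inhibition.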

The target of assay [12] is Cytochrome P450 2D6 (Homo sapiens) (UniProt P10635). The experiment in a line: qHTS Assay for Inhibitors and Substrates of Cytochrome P450 2D6 (AID 891; active = well fitted curve in the direction sought with a large enough effect; an effect the other way counts as inactive or inconclusive; also: potency is read from the fitted curve at half-maximal effect; nearly all actives have a fitted effect of over 60% in size). The settings on record: recombinant CYP2D6, luciferin-ME EGE luminescence; series mostly up to 11.4 µM. The essentials: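 Human CYP2D6 (5 nM) with 30 uM Luciferin-ME EGE (at Km) in 100 mM KPO4, compound preincubated 10 min, then NADPH regeneration system for 60 min at room temperature. Luciferin read by luminescence; normalized to 1.43 uM quinidine.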
Sequence of Cytochrome P450 2D6 (Homo sapiens) (P10635 whole entry, looked up): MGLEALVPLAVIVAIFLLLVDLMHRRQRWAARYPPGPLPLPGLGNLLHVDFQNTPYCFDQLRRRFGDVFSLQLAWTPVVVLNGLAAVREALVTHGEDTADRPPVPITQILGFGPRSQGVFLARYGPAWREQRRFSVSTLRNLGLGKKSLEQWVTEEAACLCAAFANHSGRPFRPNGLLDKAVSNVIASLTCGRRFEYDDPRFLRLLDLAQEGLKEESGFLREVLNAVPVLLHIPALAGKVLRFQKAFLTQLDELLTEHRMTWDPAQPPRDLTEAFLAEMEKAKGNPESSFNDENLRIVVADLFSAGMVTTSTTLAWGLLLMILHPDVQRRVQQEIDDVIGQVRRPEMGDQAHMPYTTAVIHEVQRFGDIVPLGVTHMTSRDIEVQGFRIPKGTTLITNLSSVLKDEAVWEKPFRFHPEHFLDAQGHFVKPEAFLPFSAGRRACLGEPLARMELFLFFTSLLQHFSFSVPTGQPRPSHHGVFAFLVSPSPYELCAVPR

Sequence of Cytochrome P450 3A4 (Homo sapiens) (P08684 whole entry, looked up): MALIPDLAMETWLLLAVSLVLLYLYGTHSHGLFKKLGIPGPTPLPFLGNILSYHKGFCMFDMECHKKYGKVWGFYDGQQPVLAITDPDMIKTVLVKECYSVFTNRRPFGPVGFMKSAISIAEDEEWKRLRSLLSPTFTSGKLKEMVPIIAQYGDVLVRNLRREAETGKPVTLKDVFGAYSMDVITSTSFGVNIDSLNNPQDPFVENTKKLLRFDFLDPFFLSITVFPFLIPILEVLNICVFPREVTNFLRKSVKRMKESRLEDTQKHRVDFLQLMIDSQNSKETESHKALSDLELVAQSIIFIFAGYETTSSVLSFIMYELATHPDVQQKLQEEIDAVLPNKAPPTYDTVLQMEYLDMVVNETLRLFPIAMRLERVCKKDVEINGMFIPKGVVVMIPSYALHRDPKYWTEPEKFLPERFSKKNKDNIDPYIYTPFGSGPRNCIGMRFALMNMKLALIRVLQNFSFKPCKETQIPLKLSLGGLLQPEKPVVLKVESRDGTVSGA
Sequence of 3',5'-cyclic-AMP phosphodiesterase 4B (Homo sapiens) (Q07343 whole entry, looked up): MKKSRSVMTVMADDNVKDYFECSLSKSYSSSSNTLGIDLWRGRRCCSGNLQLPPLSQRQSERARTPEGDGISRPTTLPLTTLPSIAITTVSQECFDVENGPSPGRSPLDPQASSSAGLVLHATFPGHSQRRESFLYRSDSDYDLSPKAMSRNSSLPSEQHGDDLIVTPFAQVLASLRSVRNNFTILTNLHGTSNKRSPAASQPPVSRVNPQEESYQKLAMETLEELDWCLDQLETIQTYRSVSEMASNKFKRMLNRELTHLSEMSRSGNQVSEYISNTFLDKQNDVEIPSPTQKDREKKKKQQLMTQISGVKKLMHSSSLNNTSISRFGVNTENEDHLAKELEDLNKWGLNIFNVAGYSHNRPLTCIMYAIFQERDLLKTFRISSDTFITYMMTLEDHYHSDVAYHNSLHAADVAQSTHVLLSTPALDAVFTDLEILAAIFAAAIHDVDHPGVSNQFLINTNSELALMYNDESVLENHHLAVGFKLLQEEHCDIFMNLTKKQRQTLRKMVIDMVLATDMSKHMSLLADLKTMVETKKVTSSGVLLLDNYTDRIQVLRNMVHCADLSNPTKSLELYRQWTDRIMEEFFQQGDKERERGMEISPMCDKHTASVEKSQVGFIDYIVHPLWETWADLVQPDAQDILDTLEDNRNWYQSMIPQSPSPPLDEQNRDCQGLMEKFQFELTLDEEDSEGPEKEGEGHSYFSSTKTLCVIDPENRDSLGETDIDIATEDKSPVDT
Sequence of Cytochrome P450 2C19 (Homo sapiens) (P33261 whole entry, looked up): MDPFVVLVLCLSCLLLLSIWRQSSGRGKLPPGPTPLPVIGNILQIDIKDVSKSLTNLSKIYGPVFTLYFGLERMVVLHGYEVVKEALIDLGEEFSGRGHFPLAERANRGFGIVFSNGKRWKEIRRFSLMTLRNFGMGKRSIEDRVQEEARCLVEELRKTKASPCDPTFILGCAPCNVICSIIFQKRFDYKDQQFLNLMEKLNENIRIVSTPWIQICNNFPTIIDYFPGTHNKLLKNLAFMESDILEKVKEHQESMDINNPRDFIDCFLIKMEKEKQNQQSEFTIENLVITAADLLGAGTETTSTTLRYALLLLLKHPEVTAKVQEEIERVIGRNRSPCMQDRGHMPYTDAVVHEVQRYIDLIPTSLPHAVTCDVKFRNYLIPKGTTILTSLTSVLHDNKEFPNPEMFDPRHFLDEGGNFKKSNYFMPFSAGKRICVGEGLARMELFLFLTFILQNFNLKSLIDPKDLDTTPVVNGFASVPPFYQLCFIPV

For `COc1ccc(C=Nc2c(O)ccc3ccccc23)cc1OC`, the Potency in assay [1] was > 11.4 µM; in [3] it was 0.251 µM (active); in assay [6], > 46 µM; in [7] it was > 9.22 µM. Besides, the activity change, negative = inhibition is -0.822% in assay [2] and 9.83% in assay [4]. Also, the activity, negative = inhibition in [5] was -1.67%. Moreover, the Potency result in [8], in [9] and in assay [10] was “inactive” in each case.

Take `COCCn1c(=O)c(-c2ccccc2)nc2cnc(Oc3ccccc3)nc21`: the Potency in [1] was > 11.4 µM; in assay [3] it was 1.58 µM (active); in assay [6], > 9.22 µM; in [7], > 46 µM. The values for the activity change, negative = inhibition in assay [2] and in assay [4] were -29.9% and -6.49%, respectively. For the same compound, the activity, negative = inhibition in [5] is -4.14%. Further, the Potency result in assay [8], in assay [9] and in assay [10] was “inactive” each time.

For the compound `N=C(N)S[C@H]1c2ccccc2-c2cc([N+](=O)[O-])ccc21`, the Potency in [1] was > 11.4 µM; in [3], 0.158 µM (active); in [6] it was > 46 µM; in [7] it was > 9.22 µM. The activity change, negative = inhibition is -7.27% in [2] and -0.855% in assay [4]. In addition, in assay [5], the activity, negative = inhibition was -2.76%. Further, the Potency result in [8], in assay [9] and in [10] was “inactive” in each case.

Consider `C=C[C@]1(C)C[C@H](OC(=O)CO)[C@]2(C)C3C(=O)CC[C@]3(CC[C@H]2C)[C@H](C)[C@H]1O` (some centres not stated), for which the Potency in assay [1] is > 11.4 µM; in assay [6], > 46 µM; in assay [7] it was > 9.22 µM. In addition, the activity change, negative = inhibition in [2] was -0.357%; in assay [3] it was -21% [at 2.29 µM]; in [4], -4.75%. Also, the activity, negative = inhibition in assay [5] was -4.08%. For the same compound, the Potency entry in [8], in assay [9] and in [10] was “inactive” in each case.

Consider `O=S(=O)(c1cnccc1N1CCN(CCO)CC1)N1CCCC1`, for which the Potency in assay [1] was > 11.4 µM; in assay [6] it was > 46 µM; in assay [7], > 9.22 µM. Further, the activity change, negative = inhibition was 7.47% in assay [2], -8.3% [at 2.29 µM] in assay [3] and 4.17% in assay [4]. Moreover, the activity, negative = inhibition in assay [5] is 8.84%. The Potency entry in assay [8], in [9] and in assay [10] was “inactive” in each case.

For `O=C(O)/C=C\C(=O)Nc1ccc2c(c1)-c1ccccc1C2`, the Potency was > 11.4 µM in assay [1], 1 µM (active) in assay [3], > 46 µM in assay [6] and > 9.22 µM in assay [7]. In addition, the values for the activity change, negative = inhibition in [2] and in assay [4] were -11.5% and 6.68%, respectively. Further, the activity, negative = inhibition in assay [5] was -8.21%. Further, the Potency result in assay [8], in assay [9] and in [10] was “inactive” in each case.

As to `O=C(O)[C@@H]1[C@@H](C(=O)NCc2ccncc2)[C@@H]2C=C[C@@H]1O2`, the Potency in assay [1] is > 11.4 µM; in [3], 5.01 µM (active); in [6], > 46 µM; in [7], > 9.22 µM. Further, the activity change, negative = inhibition in assay [2] is 4.03%; in [4] it was 8.48%. Also, the activity, negative = inhibition in [5] is -1.14%. Further, the Potency entry in assay [8], in [9] and in [10] was “inactive” each time.

Regarding `Cc1cc(C(=O)CSC(=S)SC(C)(C)C)ccc1Cl`, the Potency in [1] was > 11.4 µM; in [3], 1.58 µM (active); in assay [6], > 46 µM; in assay [7] it was > 9.22 µM. The activity change, negative = inhibition in assay [2] is 7.67%; in assay [4] it was -16.2%. Further, the activity, negative = inhibition in [5] was -27.2%. For the same compound, the Potency entry in assay [8], in [9] and in assay [10] was “inactive” each time.

For the compound `C[C@@]12CCC(=O)C=C1CC[C@H]1[C@@H]2[C@@H](O)C[C@]2(C)[C@@H]1CC[C@@]2(O)C(=O)COC(=O)C1CCCC1`, the Potency is > 11.4 µM in [1], 0.0333 µM (active) in assay [6] and 0.61 µM (active) in assay [7]. Further, the activity change, negative = inhibition in [2] is -7.32%; in [4], 4.12%. In addition, the Potency result in [3], in assay [8], in assay [9] and in assay [10] was “inactive” throughout. The activity, negative = inhibition in assay [5] is -0.238%.

Turning to `COCCNc1nc(-c2ccc(C(=O)N(C)C)cc2)nc2ccccc12`, the Potency in assay [1] was > 11.4 µM; in assay [3] it was 20 µM (active); in [6] it was > 46 µM; in [7], > 46 µM. Besides, the activity change, negative = inhibition is 11.7% in assay [2] and 17.9% in assay [4]. For the same compound, the activity, negative = inhibition in assay [5] is 1.02%. Besides, the Potency result in [8], in assay [9] and in [10] was “inactive” each time.

Consider `CC1(CC(=O)O)O[C@H]2CCCCC[C@H]2O1` (some centres not stated) (tested in a mixture with another compound), for which the Potency in assay [1] is > 11.4 µM; in assay [6], > 46 µM; in [7] it was > 9.22 µM. In addition, the activity change, negative = inhibition in [2] was 8.96%; in [4], -4.93%. Further, the Potency entry in assay [3], in [8], in [9] and in assay [10] was “inactive” in each case. Further, the activity, negative = inhibition in assay [5] is 5.55%.

As to `Cn1c(=O)c2[nH]c(CCCc3ccc([N+](=O)[O-])cc3)nc2n(C)c1=O`, the Potency was > 11.4 µM in assay [1], > 46 µM in assay [6] and > 9.22 µM in assay [7]. The activity change, negative = inhibition in assay [2] is 1.15%; in assay [4] it was -1.84%. Besides, the Potency entry in assay [3], in [8], in [9] and in assay [10] was “inactive” each time. Further, in assay [5], the activity, negative = inhibition was 6%.

Take `COc1cc2c(cc1OC)C(CCN)=NCC2`: the Potency was > 11.4 µM in [1], 5.01 µM (active) in assay [3], > 46 µM in assay [6] and > 9.22 µM in assay [7]. The results for the activity change, negative = inhibition in assay [2] and in assay [4] were 7.92% and -11.2%, respectively. In addition, in [5], the activity, negative = inhibition is 8.17%. In addition, the Potency result in assay [8], in assay [9], in assay [10] and in assay [11] was “inactive” each time.

On to `O=C(CSC1=NCCN1)Nc1ccccc1`, for which the Potency in assay [1] is > 11.4 µM; in assay [3], 3.98 µM (active); in assay [6], > 46 µM; in [7] it was > 9.22 µM; in [12] it was 1.58 µM (active). The activity change, negative = inhibition in assay [2] is 15%; in assay [4] it was -6.05%. Also, in assay [5], the activity, negative = inhibition was -2.98%. Further, the Potency entry in [8], in assay [9] and in assay [10] was “inactive” in each case.

These data come from PubChem BioAssay (NCATS).
